In all, about 69,000 compounds went through this assay and about 8,600 (12%) showed an effect of 50% or more. This is one part of a sample in which strong results are shown more often than they occur.
test system: Plasmodium berghei; test: Screen against P. berghei liver stage (PbLuc), transformed with Luciferase, at 10uM; assay type: functional, HepG2; settings: tested at 10 uM

Structure (SMILES) | INHIBITION
CCc1ccccc1OC1CN(C(=O)CN(C)Cc2cccnc2)C1 | -76.5%
c1cc2c(cc1-n1nc(C3CC3)nc1-c1csnn1)OCCO2 | 27.2%
O=C(O)CC(NC(=O)c1ccccc1OC(F)F)c1cccs1 (stereo not given) | 68.8%
CCOCC(=O)Nc1nccn1Cc1ccccc1Cl | 22.8%
N#CCCSc1sc2c(O)cc(O)nc2c1C#N | 38.2%
CCOc1ccccc1C(CC(=O)Nc1ncc(C)s1)NC(C)=O (stereo not given) | 39.3%
CN(C)CCN(CC1CCCO1)S(=O)(=O)NCc1ccccc1 (stereo not given) | 19.4%
COC(=O)c1cccc(C2CNCCN2C(C)=O)c1 (stereo not given) | 24.99%
CCOc1ncccc1CNC(=O)c1c(C)oc(C)c1C | 29.75%
COc1ccc(NC(=O)Cn2ccc3c(=O)n(C)ccc32)cc1OC | -14.2%
CN1CCN(Cc2ccccc2CNC(=O)c2ccc(Br)cc2)CC1 | 33.2%
Cc1cc(C(=O)N2CCN(CC(O)Cn3cccn3)CC2)c(C)o1 (stereo not given) | 29.6%
Cc1nc(C2CCCN2C(=O)Cc2ccc(F)cc2)ncc1C(N)=O (stereo not given) | 19.6%
c1ccc(CCN2CCCC2c2cccc(Nc3nccs3)n2)cc1 (stereo not given) | 69.2%
CCn1cnnc1C1CCN(C(=O)c2cnc(C)s2)CC1 | 27.6%
Cc1nc(C)c(C(=O)Nc2ccc(-c3nnc(N(C)C)o3)cc2)o1 | 6.02%
CCOc1ccccc1C(=O)NCc1nncn1C1CC1 | 11.4%
c1cc(CNc2nnc(Cc3ccsc3)o2)cs1 | -86.6%
COc1cc(-c2cc(-c3ccn(C)c3)nc(N)c2C#N)cc(OC)c1O | 71.2%
COc1cccc(C(C(=O)O)N2CCSCC2)c1F (stereo not given) | 17%
Cc1ccc(C(=O)N2CCC3(CC2)CCN(Cc2ccccn2)C3=O)o1 | 52.2%
Cc1nc(CN(C)C2CCCN(c3cccnn3)C2)nc2ccccc12 (stereo not given) | 47%
CCCn1c(NC(=O)CNC(=O)OCC)nc2ccccc21 | -3.74%
Cc1cc(CN2CC[C@H]3C[C@@H](C)O[C@@H]3C2)no1 | 50.9%
CCS(=O)(=O)N1CCC2(CCN(CC(=O)N(C)C)C2=O)CC1 | 37.1%
CCn1nc(C)cc1C(=O)N1C[C@@H](CN(C)C)[C@@H](CO)C1 | 38.7%
O=C(c1nc(Cc2c[nH]c3ccccc23)no1)N1CCCC1 | 25.2%
CCNC(=O)NC(=O)CNc1cc(C#N)ccc1OCC | -9.76%
CNC(=O)c1sccc1N(C)S(=O)(=O)c1ccc(Cl)cc1 | 84.7%
Cc1nn(C)c(N(C)C)c1CNC1CCOc2ccccc21 (stereo not given) | -5.05%
